From PubChem BioAssay AID1839 (Johns Hopkins Ion Channel Center, 2009) come the findings set out here.

The structures appear in SMILES notation. In all, about 2,400 compounds went through this assay and about 220 (9.2%) were called active. Only a selection was taken, and actives are over-represented in it overall. Values without a mark were called inactive.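 Rule for the calls: active = signal change above the mean of dofetilide-free buffer controls plus 3 SD, so a positive margin; inactive = the rest.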

A short description of this assay: thallium signal changes without hERG – cell-based, CHO-K1 parental line, FluxOR thallium flux, counter-screen for hERG block protection project, confirmation (AID 1839).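 Note: compounds applied alone with no dofetilide to cells lacking hERG.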 Particulars: CHO-K1 parental cells, FluxOR thallium flux fluorescence; at 10 µM.
For the molecule `Cc1nnc(NC(=O)CN2CCN(Cc3ccc(F)cc3Cl)CC2)s1`, the signal change vs control minus 3*SD hit threshold (margin above threshold, higher = more increase) was -35.7%.

Take `S=c1[nH]nc(-c2cccs2)n1/N=C/c1c(Cl)cccc1Cl`: the signal change vs control minus 3*SD hit threshold (margin above threshold, higher = more increase) was -17.3%.

`CCOc1ccc2nc(/N=C/c3nc(-c4ccc(Br)cc4)oc3O)sc2c1`: the signal change vs control minus 3*SD hit threshold (margin above threshold, higher = more increase) is -17.1%.

Consider `CCCCn1c(=S)[nH]c2ccccc2c1=O`, for which the signal change vs control minus 3*SD hit threshold (margin above threshold, higher = more increase) was -18.2%.

For the molecule `CSc1nc2c(c(=O)[nH]1)C(c1ccc(Br)cc1)CC(=O)N2` (stereo not drawn), the signal change vs control minus 3*SD hit threshold (margin above threshold, higher = more increase) is -22.1%.

In the case of `CCN(C(=S)NC(=O)c1ccccc1Br)C1CCCCC1`, the signal change vs control minus 3*SD hit threshold (margin above threshold, higher = more increase) is 16.2% (active).

As to `C=CCNC(=O)c1onc(CSc2ccc(OC)cc2)c1C(=O)O`, the signal change vs control minus 3*SD hit threshold (margin above threshold, higher = more increase) was -35.4%.

As for `O=C1c2cccc3cccc(c23)C(=O)C1(O)O`, the signal change vs control minus 3*SD hit threshold (margin above threshold, higher = more increase) was -20.6%.

For the molecule `COc1ccccc1C(=O)NNC(=O)C(=O)NC(C)(C)C`, the signal change vs control minus 3*SD hit threshold (margin above threshold, higher = more increase) was -7.1%.

Consider `CCN(CC)C(=S)NC(=O)c1ccc(Cl)cc1Cl`, for which the signal change vs control minus 3*SD hit threshold (margin above threshold, higher = more increase) is 3.8% (active).

In the case of `CC(C)(C)c1ccc(C(=O)NC(=S)N2CCCC2)cc1`, the signal change vs control minus 3*SD hit threshold (margin above threshold, higher = more increase) was -17.2%.

For the molecule `CCCSC(=S)c1c(C)[nH]n(-c2ccccc2)c1=O`, the signal change vs control minus 3*SD hit threshold (margin above threshold, higher = more increase) was -12.5%.

Take `S=c1[nH]c(-c2ccccc2)cn1/N=C/c1cccc2ccccc12`: the signal change vs control minus 3*SD hit threshold (margin above threshold, higher = more increase) is -17.6%.

Regarding `Cc1ccc(NC(=S)NC(=O)c2ccc(-c3ccccc3)cc2)cc1`, the signal change vs control minus 3*SD hit threshold (margin above threshold, higher = more increase) was -23.5%.

In the case of `COc1ccc(C(CC(=O)O)NC(=O)C(c2ccccc2)c2ccccc2)cc1` (stereo not drawn), the signal change vs control minus 3*SD hit threshold (margin above threshold, higher = more increase) was -32.8%.

In the case of `O=C1C2C3C=CC(C4CC34)C2C(=O)N1/N=C/c1ccc(-c2ccc(F)cc2[N+](=O)[O-])o1` (stereo not drawn), the signal change vs control minus 3*SD hit threshold (margin above threshold, higher = more increase) is -30.5%.

In the case of `Cc1cc(C)cc(-n2ncc3c2CCCC3NC(=O)c2csnn2)c1` (stereo not drawn), the signal change vs control minus 3*SD hit threshold (margin above threshold, higher = more increase) was -40.3%.

For `Cc1ccccc1OCC(=O)N=Nc1c(O)n(C)c2ccccc12`, the signal change vs control minus 3*SD hit threshold (margin above threshold, higher = more increase) is -17.7%.

For the molecule `COc1ccc(NC(=O)CSCC(=O)Oc2c(OC)cccc2OC)cc1`, the signal change vs control minus 3*SD hit threshold (margin above threshold, higher = more increase) is -30.4%.

In the case of `CCOC(=O)c1sc2ncnc(NCC(c3cccs3)N(C)C)c2c1C` (stereo not drawn), the signal change vs control minus 3*SD hit threshold (margin above threshold, higher = more increase) is 3.3% (active).

For the molecule `CSc1nc(=S)cc(C)[nH]1`, the signal change vs control minus 3*SD hit threshold (margin above threshold, higher = more increase) was -16.8%.

For the molecule `C=CCN(CC=C)C(=S)NC(=O)/C=C/c1ccc(OC)cc1`, the signal change vs control minus 3*SD hit threshold (margin above threshold, higher = more increase) was -19.8%.

For the molecule `C=CCn1c(O)c(N=NC(=S)Nc2ccc(OC)cc2)c2ccccc21`, the signal change vs control minus 3*SD hit threshold (margin above threshold, higher = more increase) was -17.1%.

With `COc1ccc(NC(=S)NC(NC(=O)c2cccc3ccccc23)C(Cl)(Cl)Cl)c([N+](=O)[O-])c1` (stereo not drawn), the signal change vs control minus 3*SD hit threshold (margin above threshold, higher = more increase) was -33.1%.

With `COc1cccc(N=Nc2ccc(O)c3ncccc23)c1`, the signal change vs control minus 3*SD hit threshold (margin above threshold, higher = more increase) is -23.6%.

Take `O=C(Nc1nnc(-c2ccc3c(c2)CCCC3)o1)c1ccc(Cl)cc1Cl`: the signal change vs control minus 3*SD hit threshold (margin above threshold, higher = more increase) was -21.2%.

Turning to `CC(=O)c1c(C)[nH]c(-c2ccccc2)nc1=S`, the signal change vs control minus 3*SD hit threshold (margin above threshold, higher = more increase) is -20.4%.

For `Cc1nc(NCCc2ccc(S(N)(=O)=O)cc2)c2c(C)c(C)sc2n1`, the signal change vs control minus 3*SD hit threshold (margin above threshold, higher = more increase) is -24.9%.

Take `Cc1cccc(NC(=S)NC(=O)c2ccc(Br)o2)c1`: the signal change vs control minus 3*SD hit threshold (margin above threshold, higher = more increase) was 9.1% (active).

On to `Cc1nonc1CN(C)C(=O)c1ccc(OC2CCN(Cc3ccccn3)CC2)cc1`, for which the signal change vs control minus 3*SD hit threshold (margin above threshold, higher = more increase) was -22.2%.

In the case of `C/C(Cl)=C\Cn1c(O)c(N=NC(N)=S)c2cc(Br)ccc21`, the signal change vs control minus 3*SD hit threshold (margin above threshold, higher = more increase) was -15.7%.

`CC1CCCCC1NC(=S)NC(=O)c1sc2ccccc2c1Cl` (stereo not drawn): the signal change vs control minus 3*SD hit threshold (margin above threshold, higher = more increase) is -26.5%.

With `CC(=O)Oc1c(-c2ccco2)oc2ccccc2c1=O`, the signal change vs control minus 3*SD hit threshold (margin above threshold, higher = more increase) is -12.5%.

`COc1ccc(NC(=O)C(=O)NNC(=O)C(C)Oc2ccc(Cl)cc2Cl)cc1` (stereo not drawn): the signal change vs control minus 3*SD hit threshold (margin above threshold, higher = more increase) is -10.9%.

Regarding `COc1ccc(NC(=O)C(=O)NNC(=O)COc2ccc(OC)cc2)cc1`, the signal change vs control minus 3*SD hit threshold (margin above threshold, higher = more increase) is -38%.

As to `C=CCNC(=O)c1ccccc1NC(=O)COc1ccc(OC)cc1`, the signal change vs control minus 3*SD hit threshold (margin above threshold, higher = more increase) was -31.9%.

With `Cc1cc(=O)[nH]c(SCC(=O)NC2CCCCC2)n1`, the signal change vs control minus 3*SD hit threshold (margin above threshold, higher = more increase) is -27%.

Regarding `Cc1cccc(NC(=S)N/N=C2\CC(C)(C)Oc3ccc(O)cc32)c1`, the signal change vs control minus 3*SD hit threshold (margin above threshold, higher = more increase) is -19.7%.

On to `O=C(Nc1ccccc1)OCCCCCOC(=O)Nc1ccccc1`, for which the signal change vs control minus 3*SD hit threshold (margin above threshold, higher = more increase) was -25.4%.

On to `Cc1ccc2c(c1)c1nnc(SCC(=O)Nc3ccc(N(C)C)cc3)nc1n2CC(=O)O`, for which the signal change vs control minus 3*SD hit threshold (margin above threshold, higher = more increase) is -28.5%.

Consider `Nc1ccc2c(c1)C(=O)C(=O)c1ccccc1-2`, for which the signal change vs control minus 3*SD hit threshold (margin above threshold, higher = more increase) was -22.4%.

With `CCOC(=O)N1CCN(C(=O)CN(c2ccc(OCC)cc2)S(C)(=O)=O)CC1`, the signal change vs control minus 3*SD hit threshold (margin above threshold, higher = more increase) is -29.2%.

`COc1cccc(/C=N/n2c(SC)nnc2-c2ccccc2)c1O`: the signal change vs control minus 3*SD hit threshold (margin above threshold, higher = more increase) is -24.3%.

As to `CCC1(C)Cc2c(sc3nc(SC)[nH]c(=S)c23)CO1` (stereo not drawn), the signal change vs control minus 3*SD hit threshold (margin above threshold, higher = more increase) is 48.8% (active).

On to `Cc1ccc(-c2csc3nc[nH]c(=S)c23)cc1`, for which the signal change vs control minus 3*SD hit threshold (margin above threshold, higher = more increase) is -1.7%.

`C=CCn1c(SCc2ccc(C(=O)O)cc2)nc2sc(C)c(C)c2c1=O`: the signal change vs control minus 3*SD hit threshold (margin above threshold, higher = more increase) was 7% (active).

Regarding `N#Cc1c(-c2ccco2)c2c([nH]c1=S)CCCC2`, the signal change vs control minus 3*SD hit threshold (margin above threshold, higher = more increase) was -29.5%.

`CCc1c(C)sc(NC(=O)CN2CCN(C(=O)c3ccco3)CC2)c1C(=O)OC`: the signal change vs control minus 3*SD hit threshold (margin above threshold, higher = more increase) is -35.4%.

`O=c1c(-c2ccccc2)nc(-c2ccccc2)cn1O`: the signal change vs control minus 3*SD hit threshold (margin above threshold, higher = more increase) is 27.1% (active).

Take `COc1ccc2nc(-n3c(O)c(C4=c5ccccc5=NC4=O)[nH]c3=S)sc2c1`: the signal change vs control minus 3*SD hit threshold (margin above threshold, higher = more increase) was -25.1%.

With `CCOC(=O)C1CCCCN1Cc1ccc(F)cc1` (stereo not drawn), the signal change vs control minus 3*SD hit threshold (margin above threshold, higher = more increase) was -18.3%.

Take `COc1ccc(-n2c(SCc3ccccn3)nc3c(c2=O)SCC3)cc1OC`: the signal change vs control minus 3*SD hit threshold (margin above threshold, higher = more increase) is -16.3%.

As to `O=C(Nc1nc(=S)ss1)c1ccc(Cl)cc1Cl`, the signal change vs control minus 3*SD hit threshold (margin above threshold, higher = more increase) is 56.5% (active).

With `c1ccc(CCCNc2ncnc3nc[nH]c23)cc1`, the signal change vs control minus 3*SD hit threshold (margin above threshold, higher = more increase) is -18.5%.

With `CCOC(=O)c1c(C)[nH]c(C)c1S(=O)(=O)N1CCCCC1`, the signal change vs control minus 3*SD hit threshold (margin above threshold, higher = more increase) is -27.3%.

Consider `CC1CCN(C(=S)NC(=O)c2cccs2)CC1`, for which the signal change vs control minus 3*SD hit threshold (margin above threshold, higher = more increase) was -12%.

Consider `CCOC(=O)c1cnc(-n2nc(C)cc2C)nc1Nc1cccc(C(=O)O)c1`, for which the signal change vs control minus 3*SD hit threshold (margin above threshold, higher = more increase) was -22.1%.

As for `Cc1ccc(Nc2cc(C)nn2-c2nc(C)cc(=O)[nH]2)cc1`, the signal change vs control minus 3*SD hit threshold (margin above threshold, higher = more increase) is 15.1% (active).

On to `COc1ccccc1/C=C1\SC(=S)N(NS(=O)(=O)c2ccc(C)cc2)C1=O`, for which the signal change vs control minus 3*SD hit threshold (margin above threshold, higher = more increase) was -41.8%.

With `Cc1cccc(-n2cc(-c3ccccc3)[nH]c2=S)c1`, the signal change vs control minus 3*SD hit threshold (margin above threshold, higher = more increase) was -28%.

With `Cc1cc(C)c(S(=O)(=O)NCc2ccccn2)c(C)c1`, the signal change vs control minus 3*SD hit threshold (margin above threshold, higher = more increase) was -22.6%.

Regarding `Cn1c(=O)c(Sc2ccccc2)c(O)c2ccccc21`, the signal change vs control minus 3*SD hit threshold (margin above threshold, higher = more increase) is -14.2%.

Turning to `Cc1sc2nc[nH]c(=S)c2c1-c1ccccc1`, the signal change vs control minus 3*SD hit threshold (margin above threshold, higher = more increase) is 9.4% (active).
